# Inconclusive results are not listed. Activity calls are given as the source filed them. How the source made its calls: active means hit-call score of the fitted dose curve at least 0.9, where 1 is the maximum; inconclusive means response in the unintended direction; inactive means score below 0.9.
# Read-out: Cytochrome P450 2C9 (Homo sapiens) (UniProt P11712)
# Test: CLD_CYP2C9_24hr: CellzDirect (CLD) Gene Expression Assay for xenobiotic metabolism (CYP2C9) at 24 hours (AID 2283688)
# Procedure: CLD_24hr is a cell-based, multiplexed-readout assay that uses hepatocyte, a human liver primary cell, with measurements taken at 24 hours after chemical dosing in a 96-well plate.CLD_CYP2C9_24hr is one of 16 assay component(s) measured or calculated from the CLD_24hr assay. It is designed to make measurements of mRNA induction, a form of inducible reporter, as detected with chemiluminescence signals by Quantitative Nuclease Protection Assay (qNPA) technology.Data from the assay component CLD_CYP2C9_24hr was analyzed at the endpoint, CLD_CYP2C9_24hr, in the positive analysis fitting direction relative to DMSO as the negative control and baseline of activity. Using a type of inducible reporter, gain-of-signal activity can be used to understand changes in the reporter gene as they relate to the gene CYP2C9. Furthermore, this assay endpoint can be referred to as a primary readout. To generalize the intended target to other relatable targets, this assay endpoint is annotated to the cyp intended target family, where subfamily is xenobiotic metabolism.
# Human hepatocyte cultures were treated daily for two consecutive days with fresh dosing solutions containing appropriate concentrations of the 320 ToxCast chemicals (chemical identities were blinded to CellzDirect and other ToxCast collaborators), vehicle control (0.2% DMSO), and positive control inducers as summarized in Table 1. Due to the large number of treatment groups and chemicals examined, the ToxCast chemicals were divided into two groups (spanning two independent cultures of hepatocytes from separate donor preparations (Hu778: ToxCast plates 1 and 2; Hu776: ToxCast plates 3 and 4). Each preparation of human hepatocyte cultures was treated with respective vehicle control, medium only control, set of six positive controls/reference chemicals for the five hepatic receptor pathways, and a subset of eight of the ToxCast chemicals (indoxacarb, pyrithiobac-sodium, norflurazon, cyhalofop-butyl, methomyl, thiram, acetochlor, and propiconazole). These replicate data, coupled with internal replicates designed within the blinded ToxCast chemical library, provided additional data to evaluate interindividual differences between hepatocyte preparations and their potential impact on chemical profiles.Cell morphology and integrity were evaluated using phase-contrast microscopy as an indicator of hepatocyte cell health (Tyson & Green, 1987). Cultures for each treatment group (i.e., media, vehicle [0.2% DMSO], positive control inducers [multiple concentrations], and the ToxCast chemicals [multiple concentrations]) were observed and cell morphology was assessed relative to vehicle control cultures at each harvest time point (0, 6, 24, or 48 h). […] Images were evaluated at the conclusion of the study to assess changes in cell integrity and account for the effects of chemical exposure on uncharacteristic changes in concentration-dependent gene expression profiles. The results from these determinations of apparent cytotoxicity were annotated (yes/no) alongside the corresponding qNPA data for reference.At the conclusion of each treatment period, hepatocyte cultures (96-well) were washed with 1 volume of HBSS, lysed by addition of 25 ul ArrayPlate lysis buffer (HTG, Tucson, AZ), and 70 ul/well of Denaturation Oil, denatured by incubation at 95C for 10 min, and frozen at approximately -70C until analysis by nuclease protection assay (qNPA) (Roberts et al., 2007). For qNPA analysis, cell lysates were thawed at 50C for approximately 30 min, qNPA probes were added, and samples were incubated at 95C for 10 min to begin the detection process by denaturing the target RNA, dissociating the duplexes and secondary structure hybridization. At the conclusion of the hybridization period, S1 nuclease reagent was added to each sample to digest all nonprotected nucleotides at 50C for 60-90 min. […]
row,Compound,outcome
1,C=CCOC(=O)C(C)(C)OC(=O)c1cc(-n2c(=O)cc(C(F)(F)F)n(C)c2=O)ccc1Cl,inactive
2,CC(C)N1C(=O)N(c2ccccc2)CSC1=NC(C)(C)C,inactive
3,N#Cc1c(Cl)cccc1Cl,inactive
4,O=C1C2CC=CCC2C(=O)N1SC(Cl)(Cl)Cl (stereo not given),inactive
5,COP(=S)(OC)SCn1nnc2ccccc2c1=O,inactive
6,CCN(CC)C(=O)C(C)Oc1cccc2ccccc12 (stereo not given),inactive
7,CCOP(=S)(OCC)Oc1nc(Cl)n(C(C)C)n1,inactive
8,CC(C)Nc1nc(Cl)nc(NC(C)C)n1,inactive
9,CC(C)C1(C)N=C(c2ncccc2C(=O)O)NC1=O (stereo not given),inactive
10,CCNC(=O)NC(=O)C(C#N)=NOC,inactive
11,CC1(C)CCC(=Cc2ccc(Cl)cc2)C1(O)Cn1cncn1 (stereo not given),inactive
12,N#CN=C1SCCN1Cc1ccc(Cl)nc1,inactive
13,Nc1c(Cl)c(F)nc(OCC(=O)O)c1Cl,inactive
14,CC1(C)C(C=C(Cl)Cl)C1C(=O)OC(C#N)c1cccc(Oc2ccccc2)c1 (stereo not given),inactive
15,CCOc1nc(C(Cl)(Cl)Cl)ns1,inactive
16,CSC(=O)c1c(C(F)F)nc(C(F)(F)F)c(C(=O)SC)c1CC(C)C,inactive
17,CCOP(=O)(OCC)Oc1nc(Cl)c(Cl)cc1Cl,inactive
18,COc1cc(OC)nc(NC(=O)NS(=O)(=O)c2ncccc2OCC(F)(F)F)n1,inactive
19,O=c1n(Cl)c(=O)n(Cl)c(=O)n1Cl,inactive
20,CCCC(=NOCC)C1=C(O)CC(CC(C)SCC)CC1=O (stereo not given),inactive

row,Compound,outcome
1,O=C(O)c1c(Cl)ccc2cc(Cl)cnc12,inactive
2,COCc1cnc(C2=NC(C)(C(C)C)C(=O)N2)c(C(=O)O)c1 (stereo not given),inactive
3,CCCCOCN(C(=O)CCl)c1c(CC)cccc1CC,inactive
4,Nc1c(Cl)c(Cl)nc(C(=O)O)c1Cl,inactive
5,Nc1cnn(-c2ccccc2)c(=O)c1Cl,inactive
6,C=C(C)CN(CC)c1c([N+](=O)[O-])cc(C(F)(F)F)cc1[N+](=O)[O-],inactive
7,CCNP(=S)(OC)O/C(C)=C/C(=O)OC(C)C (stereo not given),inactive
8,CC(C)=CC1C(C(=O)OCc2coc(Cc3ccccc3)c2)C1(C)C (stereo not given),inactive
9,Cc1cnc(C2=NC(C)(C(C)C)C(=O)N2)c(C(=O)O)c1 (stereo not given),inactive
10,COC(=O)NC(=S)Nc1ccccc1NC(=S)NC(=O)OC,inactive
11,CC1(C)C(C(=O)OC(C#N)c2cccc(Oc3ccccc3)c2)C1(C)C (stereo not given),inactive
12,Cc1c(COC(=O)[C@@H]2[C@H](/C=C(\Cl)C(F)(F)F)C2(C)C)cccc1-c1ccccc1,inactive
13,Clc1cccc(C(Cl)(Cl)Cl)n1,inactive
14,CC(C)(C)C(=O)C(Oc1ccc(Cl)cc1)n1cncn1 (stereo not given),inactive
15,CCOc1nc(F)cc2nc(S(=O)(=O)Nc3c(Cl)cccc3Cl)nn12,inactive
16,OC(c1ccc(Cl)cc1)(c1ccc(Cl)cc1)C(Cl)(Cl)Cl,inactive
17,COc1cc(Cl)c(OC)cc1Cl,inactive
18,Cc1nc(N(C)C)nc(OC(=O)N(C)C)c1C,inactive
19,CC(C)Oc1cccc(NC(=O)c2ccccc2C(F)(F)F)c1,inactive
20,COCC(C)N(C(=O)CCl)c1c(C)csc1C (stereo not given),inactive
